# Reference: PubChem BioAssay AID493240 (Broad Institute, 2011)
# Among all 1,300 compounds or so, about 270 (21%) were called active. No rule for the calls is given here. Not all results are given here. Potency and affinity values are given separately.
# Test: SK-MEL-5 parental cell viability loss, dose response, orthogonal assay for MITF inhibitor project, CellTiter-Glo, cherry-picked, set 3 (AID 493240)
# Details: SK-MEL-5 viability, ATP luminescence (CellTiter-Glo), 24 h; series mostly up to 35 µM; activity change, negative = viability loss: at the top concentration
row,Structure (SMILES),"activity change, negative = viability loss"
1,O=C(NC1CCCCC1)c1cc2cc(Br)ccc2o1,-7.02% (inactive)
2,C=CCOc1ccc(/C=C/C(C)=N\O)cc1,-7.06% (inactive)
3,Cc1cc(C)c(C#N)c(SCc2nnc(-c3ccccc3)o2)n1,-18.3% (inactive)
4,COc1ccc2nc(C)cc(SCC(=O)N/N=C/c3ccc(O)cc3O)c2c1,0.556% (inactive)
5,O=C(CNC(=O)c1ccc(Br)cc1)c1ccccc1,-3.92% (inactive)
6,Nc1ccc(Oc2cccc(Oc3ccc(N)cc3)c2)cc1,-1.11% (inactive)
7,O=C(Nc1cc(-c2nc3ncccc3o2)ccc1Cl)c1ccc([N+](=O)[O-])o1,-30.1% (inactive)
8,COc1ccc(C[C@H]2CN3C(=NC[C@@H]3C(C)C)N2CCNC(=O)c2ccc(C)c(Br)c2)cc1,-33.4% (inactive)
9,CCOc1ccc(C(=O)Nc2cccc(C(=O)O)c2C)cc1Cl,-2.1% (inactive)
10,COc1cccc(C(=O)Oc2c(CN3CCOCC3)cc(Cl)c3cccnc23)c1,-42.9% (inactive)
11,O=C(N/N=C/c1ccc([N+](=O)[O-])s1)c1cccc(Br)c1,-40.4% (inactive)
12,CCOc1ccc(NC(=O)CCC(=O)N/N=C/c2ccc([N+](=O)[O-])s2)cc1,-18.3% (inactive)
13,O=C(N/N=C/c1ccc([N+](=O)[O-])s1)c1ccccc1,-36.9% (inactive)
14,Cc1onc(-c2ccccc2)c1C(=O)N/N=C/c1ccc([N+](=O)[O-])s1,-25.6% (inactive)
15,O=C(N/N=C/c1ccc([N+](=O)[O-])s1)c1ccccc1Br,-50.9% (inactive)
16,O=C(CNC(=O)c1cccc(F)c1)N/N=C/c1ccc([N+](=O)[O-])s1,-35.6% (inactive)
17,Cc1ccccc1C(=O)N/N=C/c1ccc([N+](=O)[O-])s1,-37.6% (inactive)
18,CC(=O)c1ccc(S(=O)(=O)N2CCN(C(=O)/C=C/c3ccc4ccccc4n3)CC2)cc1,2.86% (inactive)
19,CN(C)c1ccc(/C=N/N2CCN(c3ccccn3)CC2)cc1,-7.38% (inactive)
20,CC(=O)Nc1nc(C)c(-c2csc(Nc3cccc(C(C)=O)c3)n2)s1,-6.68% (inactive)
21,O=C(O)c1ccccc1C(=O)Nc1ccc(Oc2cccc3ccccc23)cc1,0.723% (inactive)
22,O=C(Nc1ccc(N2CCOCC2)c(Cl)c1)c1cccc(F)c1,-13.3% (inactive)
23,O=C(CNC(=O)c1ccccc1)N/N=C/c1ccc([N+](=O)[O-])s1,-36.6% (inactive)
24,O=C(Cc1ccccc1)NCC(=O)N/N=C/c1ccc([N+](=O)[O-])s1,-22.4% (inactive)

row,Structure (SMILES),"activity change, negative = viability loss"
1,CCCN1C(=O)c2ccc(C(=O)Nc3cc(C)ccc3O)cc2C1=O,-8.02% (inactive)
2,Cc1cc(C)c2c(N)c(C(=O)N/N=C/c3ccccc3)sc2n1,-4.64% (inactive)
3,Cc1c(Cl)c([N+](=O)[O-])nn1Cc1ccc(C(=O)N/N=C\c2cc(Cl)ccc2O)o1,-10.6% (inactive)
4,O=C(Nc1cccc(S(=O)(=O)N2CCCCC2)c1)c1ccc([N+](=O)[O-])o1,-40.7% (inactive)
5,O=C(Nc1ccc(S(=O)(=O)N2CCCCCC2)cc1)c1[nH]ncc1[N+](=O)[O-],-22.2% (inactive)
6,O=C(CSc1nnnn1-c1ccc(O)cc1)Nc1cccc(S(=O)(=O)N2CCCC2)c1,-18.3% (inactive)
7,COc1ccc(NS(=O)(=O)c2cc(NC(=O)CNC(=O)c3cccc(OC)c3)ccc2C)cc1,6.38% (inactive)
8,O=C(N/N=C\c1cc(Cl)ccc1O)c1ccc(S(=O)(=O)N2CCCCC2)cc1,-33.5% (inactive)
9,O=C(CCl)Nc1cccc(S(=O)(=O)NC2=NCCCCC2)c1,-43.1% (inactive)
10,Cc1cccc(NC(=O)Cc2ccc(Br)cc2)n1,-13% (inactive)
11,Cc1ccc(Nc2nnc(-c3ccccc3N)o2)cc1C,15.7% (inactive)
12,COc1ccc(NC(=O)C2COc3ccccc3O2)cc1 (stereo not given),-4.53% (inactive)
13,Cn1nnnc1Sc1ncnc2scc(-c3cccs3)c12,-16.8% (inactive)
14,Cc1csc(NC(=O)Cc2c(F)cccc2Cl)n1,2.62% (inactive)
15,CC1(C)CC(=O)C=C(NC2=CC3OC(c4ccccc4)OCC3OC2=O)C1 (stereo not given),-23.8% (inactive)
16,O=[N+]([O-])/C=C\c1ccc(N2CCCC2)c(F)c1,-39.5% (inactive)
17,O=C(NCc1cccs1)c1nc2c(nnn2Cc2ccccc2Cl)c(=O)[nH]1,-3% (inactive)
18,COc1ccc(C2C(C#N)=C(N)Oc3c2oc(CO)cc3=O)cc1 (stereo not given),-0.975% (inactive)
19,O=C(O)c1ccc(N/N=C/c2ccc3nccnc3c2)cc1,-41.5% (inactive)
20,COc1cc([N+](=O)[O-])cc(/C=N/NC(=O)c2ccc(NC(=O)c3ccc(C)cc3)cc2)c1O,-2.58% (inactive)
21,CCN1CCN(c2ccc(S(=O)(=O)N3CCCCC3)cc2NC(=O)/C=C/c2ccc([N+](=O)[O-])cc2)CC1,-90% (inactive)
22,CCN1CCN(c2ccc(S(=O)(=O)N3CCOCC3)cc2NC(=O)/C=C/c2ccc([N+](=O)[O-])cc2)CC1,-52.7% (inactive)
23,O=C(NC1CCCC(C(F)(F)F)C1)c1ccc([N+](=O)[O-])o1 (stereo not given),-26.7% (inactive)
24,COc1cccc(-c2ccc3c(N)c(C(=O)NC4CC4)sc3n2)c1,4.82% (inactive)

row,Structure (SMILES),"activity change, negative = viability loss"
1,CC(Oc1cccc(Br)c1)C(=O)NNC(=O)c1ccccn1 (stereo not given),-39.2% (inactive)
2,C/C(=N\NC(=O)C(c1ccccc1)c1ccccc1)c1ccccn1,-43.6% (inactive)
3,CC1CCN(c2ccc(NC(=O)c3cccnc3)cc2)CC1,-3.45% (inactive)
4,COC(=O)c1ccc(/C=N/Nc2nc(C)c(C)s2)cc1,-5.59% (inactive)
5,CS/C(N)=N/N=C/c1ccc2c(c1)OCO2,-6.57% (inactive)
6,COc1cc(CN2CCC(C(N)=O)CC2)ccc1OCc1ccccc1,-13.3% (inactive)
7,COc1cc2c(cc1OC)C(C)N(S(=O)(=O)c1cnc(Cl)c(Cl)c1)CC2 (stereo not given),-14.2% (inactive)
8,CCOc1ccc(N/C=C/C(=O)c2ccc(OC)c(OC)c2)cc1,-2.16% (inactive)
9,N/C(=N\OC(=O)c1ccc(Cl)cc1Cl)c1ccncc1,3.52% (inactive)
10,O=C1CN(c2ccccc2)C(=S)N1C(=O)c1ccccc1,-0.936% (inactive)
11,O=C1C=CC(=C(c2ccc(O)cc2)c2ccc(O)cc2)C=C1,-65.4% (inactive)
12,COC(=O)CCS(=O)(=O)c1nc(-c2ccccc2)cc(C(F)(F)F)n1,-90.5% (inactive)
13,COc1ccccc1-c1cc(C(F)(F)F)nc(S(C)(=O)=O)n1,-87.5% (inactive)
14,N=C1C(c2nc3ccccc3[nH]2)=C(O)CN1C1CCCCC1,0.386% (inactive)
15,Cc1ccc(C(=O)Nc2ccccc2Cl)cc1,-19.9% (inactive)
16,Cc1cc(C(=O)CCl)c(C)n1CCc1ccc(F)cc1,-36.8% (inactive)
17,Cc1ccc2nc(NC(=O)CSCC(=O)OCC(=O)c3ccccc3)sc2c1,3.83% (inactive)
18,CCCCN=C(C)c1c(O)c2ccccc2oc1=O,10% (inactive)
19,Cc1ccc(NC(=O)c2ccccc2)cc1,-7.34% (inactive)
20,Cc1oc(=O)c(NC(=O)c2ccccc2)cc1C(=O)c1ccccc1,-13.9% (inactive)
21,COc1ccc(NC(=O)NC(=O)c2ccccc2)cc1,5.71% (inactive)
22,O=C(Nc1ccc(Cl)cc1)Nc1cccc(C(=O)O)c1,-12.4% (inactive)
